High-throughput results (PubChem BioAssay)
HepG2 viability = kills HepG2 cells in TGF-b inhibitor counter-screen; HepG2 CAGA-GFP viability, ATP luminescence, 18 h; Potency, µM (top dose mostly 46.1 µM), for inactives: top-dose activity change, negative = cytotoxicity, most hits filed as cytotoxic; 410,000 compounds, 0.76% hits; also: potency is read from the fitted curve at half-maximal effect
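CellTiter-Glo luminescence gave cytotoxicity after 18 hours at 37 degrees C. The cells were HepG2 CAGA-GFP in 1% FBS DMEM, stimulated with 500 pg/mL TGF-beta after compound addition. %Activity was normalised to no-cell wells (complete cell-killing) and DMSO (no toxicity), and curves were fitted and classified.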
S2 tox = viability counter-screen for ATXN expression inhibitors; S2 cells (HEK-293 line with an ATXN2-luciferase reporter) viability, CellTiter-Fluor protease fluorescence, 24 h; Potency, µM (series often up to 56.7 µM), actives largely listed as cytotoxic; 400,000 compounds, 0.49% hits; AID 651635; also: potency is read from the fitted curve at half-maximal effect; nearly all actives have a fitted effect of over 40% in size
ATXN2 expr inh = reduces ATXN2 reporter expression in HEK-293 cells; HEK-293 ATXN2-luciferase reporter, luminescence, 24 h; Potency, µM (highest dose often 57 µM), without a hit: top-dose activity change, negative = inhibition, actives largely listed as inhibitors; 360,000 compounds, 0.72% hits; AID 1745845; also: potency is read from the fitted curve at half-maximal effect; % is scaled to controls: 0 for no effect and ±100 for the full control effect; nearly all actives have a fitted effect of over 55% in size
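qHTS (up to 57 uM final) was run with 24 h compound exposure of reporter cells at 37 °C. Each well was multiplexed: SteadyGlo luminescence measured ATXN2-luciferase expression after a fluorogenic Gly-Phe-AFC viability readout (25 uM final).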
IL-1B inflam inh = inhibitors of inflammasome signaling (IL-1 beta secretion). THP-1 LPS/ATP IL-1B secretion, AlphaLISA, 16 h; hits give low values. activity change, % at 57.5 µM. 360,000 compounds, 4.7% hits; in the data active = activity change below about -50%; inconclusive = mostly about -30% to -49%; also: % is scaled to controls: 0 for no effect and ±100 for the full control effect
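THP-1 cells pretreated 1 hr with compounds (up to 57.5 uM final), then stimulated with LPS (250 ng/mL final) plus ATP (1.25 mM final); secreted IL-1B measured by AlphaLISA after 16 hr, decreased signal indicating inhibition.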
TGFb inhibitor = inhibitors of TGF-b signaling. HepG2 CAGA-GFP TGF-b/SMAD3 reporter, GFP fluorescence, 18 h; TGF-beta stimulated, 500 pg/mL final. Potency, µM (series often up to 46.1 µM), without a hit: top-dose activity, negative = inhibition, actives largely listed as inhibitors. 410,000 compounds, 1.2% hits; also: potency is read from the fitted curve at half-maximal effect; % is scaled to controls: 0 for no effect and ±100 for the full control effect; nearly all actives have a fitted effect of over 65% in size
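Smad-responsive CAGA-GFP expression was quantified in HEPG2 cells exposed to compounds and 500 pg/mL final TGF-beta for 18 h at 37 degrees C; unstimulated wells defined full inhibition.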
Active calls of the source: *; i = inactive; ? = inconclusive; . = not tested or not shown. In the library only some 5.7% were active in any assay of this set; here they are far more common. Unless noted, calls follow the shape of the dose curve; as a rule, active = well fitted curve in the direction sought with a large enough effect; inconclusive = small, poorly fitted or top-dose-only effect, or another doubt; inactive = no such curve, though single readings can be large; an effect the other way counts as inactive or inconclusive.

SMILES	HepG2 viability	S2 tox	ATXN2 expr inh	IL-1B inflam inh	TGFb inhibitor
Nc1ccc(-c2nc3ccc(N)cc3s2)cc1	-26%	i	20µM*	-80*	-14%
Cc1c(/C=C/C(=O)c2ccc(Cl)s2)cnn1C	-25%	i	38%	-9	-9%
CCc1ccc(NC(=O)Cn2c(=O)n(CC3CCCO3)c(=O)c3cc(OC)c(OC)cc32)cc1 (stereo unspecified)	3%	i	9%	.	-7%
N=c1c2c(n(Cc3cccc(Cl)c3)c3c1CCC3)CCCC2	-22%	i	?	-79*	?
Cc1cc(Br)ccc1SCC(=O)OCC(O)=C(C#N)c1nc2ccccc2[nH]1	8%	.	?	-102*	4%
CN(C)C(=S)N=c1ssc(=S)n1Cc1ccccc1	-59%	?	-23%	-2	2.2µM*
CCOc1ccccc1OCCN1CCC(Cc2ccccc2)CC1	-19%	i	-30%	-4	2%
CCN1CCN(c2ccc(NC(=O)c3cc4ccccc4cc3OC)cc2C)CC1	-117%	?	?	-51*	?
CN(C)CCCNc1nc2cc(-c3ccccc3)sc2c(=O)n1C	-19%	i	-2%	0	-3%
COc1ccc(N/C(N)=N/c2nc(C)cc(=O)[nH]2)cc1	3%	i	-9%	21	8%
COc1cc(C(=O)NCc2ccc(S(N)(=O)=O)cc2)ccc1OCC(=O)Nc1cccc(C(F)(F)F)c1	-1%	?	2%	6	-18%
N#CC(Sc1ccccn1)c1ccc(Cl)cc1 (stereo unspecified)	0%	.	-4%	-100*	-6%
Cc1ccc2cc3cc(C(=O)NCCCN4CCCC4)oc3nc2c1	-17%	i	-15%	-51*	-25%
COc1ccc(-n2cnc3sc4c(c3c2=O)CCCC4)cc1	-10%	i	4%	-7	-1%
Cc1cc(C)c(C(=O)c2cccs2)c(C)c1	8%	i	4%	-1	-1%
O=C1C(=Cc2ccncc2)CCCc2ccccc21	-17%	i	.	?	-25%
O=C(NC(=S)Nc1ccc(Oc2ccccc2)cc1)c1ccc(Cl)cc1	-13%	i	-1%	-54*	?
CC1(C)CC(C(=O)Nc2ccccc2)C(=O)O1 (stereo unspecified)	0%	i	10%	-11	0%
CCn1cc(/C=C/C(=O)c2ccc(O)cc2)c(C)n1	5%	i	112%	-81*	3%
CN(C)CCCN=c1c2ccccc2n(C)c2[nH]c(=O)n(C)c(=O)c12	.	.	17µM*	.	.
COc1ccc2nc(NC(=O)C3CC(=O)N(c4ccccc4)C3)sc2c1 (stereo unspecified)	-4%	i	-8%	-57*	-2%
COCC(=O)N(C)c1nnc(-c2ccc([N+](=O)[O-])cc2)s1	2%	i	9%	-58*	19%
CN(C(=S)Nc1ccc(Oc2ccccc2)cc1)c1ccc(O)cc1	4%	i	-11%	-73*	?
CCOC(=O)CNS(=O)(=O)c1cc(-c2nnc(Nc3ccc4c(c3)OCO4)c3ccccc23)ccc1C	-52%	i	-31%	-102*	?
CCOc1ccc(CN2CCCC(CO)(Cc3ccccc3F)C2)cc1 (stereo unspecified)	-29%	i	-20%	-56*	-16%
SMILES	HepG2 viability	S2 tox	ATXN2 expr inh	IL-1B inflam inh	TGFb inhibitor
O=C(NC1CCCCCC1)c1ccc([N+](=O)[O-])s1	-3%	i	-4%	-61*	?
Cc1ccc(-c2csc3nc4c5ccccc5c(NCCCN(C)C)nn4c(=O)c23)cc1	14µM*	i	-30%	?	?
Cc1cc(C)cc(NC(=O)c2cn3c4c(ccc(Cl)c4c2=O)OC(C)C3)c1 (stereo unspecified)	-16%	i	-4%	.	1%
CCc1nnc(N/N=C\c2ccc(OC(C)=O)c(OC)c2)n1N	-90%	i	-15%	-8	?
O=C(COC(=O)c1ccc(O)cc1O)Nc1cc(-c2ccccc2)nn1-c1ccccc1	-22%	i	0%	-58*	-9%
COc1ccccc1NC(=O)N1CCN(c2ccnc3cc(Cl)ccc23)CC1	-38%	i	-36%	-75*	0%
C=CCn1c(SCC(=O)Nc2ccc(Cl)cn2)nnc1C1CC1	9%	i	-4%	40	-3%
N/C(=N\OC(=O)c1ccc2c(c1)OCO2)c1ccncc1	-19%	i	23%	-54*	-6%
Cc1sc(NC(=O)c2ccco2)c(CN2CCC(C)CC2)c1C	-26%	i	-17%	?	-16%
O=C(c1ccc2c(c1)OCO2)C1CCCN(C2CCN(CCc3ccccc3)CC2)C1 (stereo unspecified)	-32%	i	-37%	-76*	-25%
Cc1cc(C)cc(-n2ccnc2SCC(=O)Nc2ccccc2F)c1	-20%	i	24%	.	14%
COc1cc(/C=N/NC(=O)c2cccnc2)ccc1OS(=O)(=O)c1ccc(C)cc1	9%	i	.	0	2%
COc1cc(C#Cc2c(-c3cncn3C)n(C)c3ccc(-c4cnc(OC)nc4)cc23)cc(OC)c1	-36%	i	20µM*	-58*	?
COc1cccc(/C(C#N)=C/c2c(-c3ccc(Cl)cc3)nc3c(C)cccn23)c1	-4%	i	?	-65*	-8%
CC(=O)N1CCc2c(sc3c2c(=O)n(CCc2ccccc2)c(=O)n3Cc2cccc(C)c2)C1	-21%	i	-3%	.	-1%
Cc1cc(=O)c2ccccc2n1CC(=O)NCc1ccccc1	-23%	i	-16%	12	?
Cc1ccc2c(c1)c1c(c(=O)n(-c3ccccc3)c(=O)n1Cc1ccccc1C)n2C	-1%	i	13%	.	31%
COc1ccccc1CNC(=O)c1c2c(nc3ccccc13)C(=O)N(C1CCCCC1)C2	1%	.	.	.	36%
Cc1ccc(NS(=O)(=O)c2ccc(C3CCCCC3)cc2)cc1	10µM*	?	-30%	0	13µM*
O=C(CCN1N=C(c2ccccc2)CCC1=O)NC1CCCCC1	-2%	i	.	-51*	-9%
